According to ChEMBL document CHEMBL3433997, “St. Jude Leishmania screening dataset” (2016):

Experiments:
Type in all cases: functional
[1] = target: Solute carrier family 2, facilitated glucose transporter member 1 (Homo sapiens) (UniProt P11166); experiment: ST_JUDE_LEISH: Cytotoxicity at 2uM final concentration against transgenic Leishmania Mexicana promastigotes LmGLUT1 that are glucose transport deficient and complemented with the human glucose transporter GLUT1. Activity is measured by DNA content using SYBR green in vitro
[2] = target: Hexose transporter 1 (Plasmodium falciparum) (UniProt O97467); experiment: ST_JUDE_LEISH: Cytotoxicity at 2uM final concentration against transgenic Leishmania Mexicana promastigotes LmPfHT that are glucose transport deficient and complemented with the Plasmodium falciparum hexose transporter. Activity is measured by DNA content using SYBR green in vitro
[3] = target: Glucose transporter (Leishmania mexicana) (UniProt O61059); experiment: ST_JUDE_LEISH: Cytotoxicity at 2uM final concentration against transgenic Leishmania Mexicana promastigotes LmGT2 that are glucose transport deficient and complemented with the L. Mexicana glucose transporter 2. Activity is measured by DNA content using SYBR green in vitro

Solute carrier family 2, facilitated glucose transporter member 1 (Homo sapiens), sequence (P11166 whole entry): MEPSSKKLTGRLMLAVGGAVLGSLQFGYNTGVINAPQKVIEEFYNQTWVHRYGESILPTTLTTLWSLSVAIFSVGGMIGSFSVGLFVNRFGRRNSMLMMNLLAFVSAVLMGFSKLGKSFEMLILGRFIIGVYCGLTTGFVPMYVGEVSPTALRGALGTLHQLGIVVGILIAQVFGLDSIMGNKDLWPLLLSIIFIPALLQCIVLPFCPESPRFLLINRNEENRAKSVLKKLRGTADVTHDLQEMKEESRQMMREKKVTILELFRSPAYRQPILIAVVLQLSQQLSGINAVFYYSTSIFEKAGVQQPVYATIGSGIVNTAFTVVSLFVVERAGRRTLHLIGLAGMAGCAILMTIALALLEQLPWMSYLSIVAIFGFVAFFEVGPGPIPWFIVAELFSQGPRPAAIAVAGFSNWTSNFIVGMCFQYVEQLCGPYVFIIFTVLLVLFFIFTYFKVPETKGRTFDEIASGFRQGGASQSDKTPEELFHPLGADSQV

Structure (SMILES) | inhibition [1] [%] | inhibition [2] [%] | inhibition [3] [%]
CN(C)CC(=O)NCC(NCCCNc1cc(=O)c2ccccc2[nH]1)c1cc(Br)cc(Br)c1 (stereo unspecified) | 5.5 | 5.13 | 5.64
NS(=O)(=O)c1cccc(-c2ccc3ncc(N4CCOCC4)nc3c2)c1 | 1.24 | 2.84 | -0.09
O=C(Nc1ccc2c(c1)CCNCC2)Nc1ccc2ccccc2c1 | 11.1 | 8.46 | 9.36
COCCN(CCOC)c1ncc(-c2ccsc2)c(-c2nc(C)c(C)s2)n1 | -1.28 | 0.1 | 1.83
O=S(=O)(NCCN1CCCC1)c1ccc(-c2cccc(CNC3Cc4ccccc4C3)c2)s1 | 13.9 | 13.6 | 5.84
C[C@H](NC(=O)[C@H](Cc1ccccc1)NC(=O)OC(C)(C)C)C(=O)N[C@@H](CC1CCCCC1)C(O)CN (stereo partly specified) | -1.66 | 0.84 | -1.53
CC(C)(C)c1ccc(C(=O)N2CCC3(CC2)C(=O)N(CC(=O)NCC2CCCO2)CN3c2ccccc2)cc1 (stereo unspecified) | 0.44 | 4.61 | 0.02
CCOc1ccc(Br)cc1/C=C/C(=O)Nc1ccc2c(c1)CCCN(C)C2 | 11.6 | 10.4 | 11.8
COc1ccc2nccc(CCC3(O)CCC(NCc4cc5c(cc4F)SCC(=O)N5)CC3)c2c1 (stereo unspecified) | 0.25 | 2.45 | -2.7
COc1cccc(CNC(=O)c2cccc(-c3cccc(CN4CCC(N5CCCC5)CC4)c3)n2)c1 | 4.26 | 4.42 | 6.93
Cc1ccc(C(C#N)c2ccc3c(C(F)(F)F)cc(C(F)(F)F)nc3n2)cc1 (stereo unspecified) | 1.88 | 2.44 | 4.34
O=C(/C=C/c1ccc(Cl)c(Cl)c1)NCCCN1CCC(c2c[nH]c3ccccc23)CC1 | 6.28 | 5.12 | 6.57
COc1ccc(CN2CCC(N3CCc4cc(NC(=O)c5cc(C)on5)ccc43)C2)cc1Cl (stereo unspecified) | -0.2 | -3.51 | 0.69
OC(CNC1CCCCC1)Cn1c2ccc(Br)cc2c2cc(Br)ccc21 (stereo unspecified) | 0.51 | 0.28 | 0.64
N=c1n(Cc2ccccc2)c2ccccc2n1CC(O)c1ccc(Cl)c(Cl)c1 (stereo unspecified) | -0.72 | 1.71 | 1.3
Cc1cc(N(C)C)nc(Nc2ccc(NC(=O)c3cccc(F)c3)cc2)n1 | 3.36 | 10.1 | 3.75
Cc1ccc(C)c(-n2c(SCC(=O)Nc3ccc(C(N)=O)cc3)nnc2-c2cccc(Cl)c2)c1 | 11.3 | 11.6 | 10.4
CCN(CC)CCN(Cc1ccc(-c2ccc(C(F)(F)F)cc2)cc1)C(=O)Cn1c(CCc2cccc(F)c2F)nc(=O)c2cc(F)c(F)cc21 | 9.33 | 7.63 | 9.47
CN1CCN(c2cc(-c3ccncc3)nc(-c3cccnc3)n2)CC1 | 5.17 | 3.27 | 3

Structure (SMILES) | inhibition [1] [%] | inhibition [2] [%] | inhibition [3] [%]
OCCN1CCN(Cc2ccc(-c3cccc(-c4nc5ccccc5[nH]4)c3)cc2)CC1 | -1.4 | -2.88 | -1.5
Nc1c2ccccc2nc2ccc(Cl)cc12 | 14.6 | 16.4 | 9.04
Cc1cc(C)c(C)c(S(=O)(=O)N2CCCCC(c3ccc(F)c(F)c3)=N2)c1C | 2.94 | -0.61 | 6.62
CC(C)C(C(=O)Nc1ccc2c(c1)OCO2)c1ccc(Cl)cc1 (stereo unspecified) | 3.38 | 2.76 | 1.99
COc1cc2c(cc1S(=O)(=O)c1ccc(NC(=O)Nc3ccc(F)cc3)cc1)CCN(C)CC2 | 3.01 | 2.22 | 3.04
Cn1c(CN2CCC(N3CCc4cc(NC(=O)c5ccco5)ccc43)C2)cc2ccccc21 (stereo unspecified) | 5.51 | 4.84 | 5.36
Cc1cc(N2CCN(C(=O)OC(C)(C)C)CC2)ccc1N | 6.77 | 8.78 | 7.39
COc1cccc(CNC(=O)NC2CCN(c3ccnc(Nc4cc(OC)c(OC)c(OC)c4)n3)C2)c1 (stereo unspecified) | 2.39 | 1.6 | 2.88
COc1cccc2c(Nc3ccccc3C)nc(Nc3ccccc3C)nc12 | 19.6 | 16.8 | 4.14
O=C(NCCc1ccc(Cl)c(Cl)c1)[C@@H]1CCCN1C(=O)c1ccc(O)c(-c2cccc(C(F)(F)F)c2)c1 | 1.34 | -0.04 | -2.44
COC(=O)c1ccc2nc(-c3ccc(/C=C/C(=O)NC4CCN(Cc5ccccc5)CC4)cc3)[nH]c2c1 | 0.71 | 5.26 | 5.84
O=C(Nc1ccc(Cl)cc1F)N[C@H]1CCN(CCCCCNC(=O)C2CC2c2ccc(Cl)c(Cl)c2)C1 (stereo partly specified) | 8.35 | 8.26 | 8.63
COc1ccc(NC(=O)NC2CCN(c3ccnc4cc(Cl)ccc34)CC2)cc1 | 3.93 | 1.61 | 0.02
CC(C)CCOc1ccc(NC(=O)c2cccs2)cc1 | 4.93 | 5.81 | 5.27
CN1CCCC1CCNc1ncc2c(-c3ccc(NC(=O)Nc4cc(C(F)(F)F)ccc4F)c(F)c3)nn(C)c2n1 (stereo unspecified) | -1.71 | 0.21 | -0.39
CC(=O)Nc1ccc2[nH]cc(C3CCN(CC4CCN(C(=O)/C=C/c5ccc(Cl)c(Cl)c5)CC4)CC3)c2n1 | 3.09 | 0.87 | -1.1
COc1ccc(CNCc2ccsc2)cc1-c1ccc(S(=O)(=O)NCCN2CCCC2)c(C)c1 | -0.35 | -1.19 | -4.07
C=CCOc1ccccc1CNCC(O)c1cc(Br)cs1 (stereo unspecified) | 1.55 | 2.37 | 2.43
